Measurements reported in PubChem BioAssay (Tox21).
Results filed as inconclusive are left out. A call without a number means that no potency is given here. The source made the active and inactive calls. Unless noted, calls come from the whole dose curve.

test: qHTS assay to identify small molecule agonists of the endoplasmic reticulum stress response signaling pathway - cell viability counter screen (AID 1159517); details: ESRE-bla HeLa viability, CellTiter-Glo luminescence, 5 h; series mostly up to 61 µM;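 note: HeLa cells carrying an ER stress response element beta-lactamase reporter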
Method in brief: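 Steps: seed 1,500 ESRE-bla HeLa cells per well; incubate overnight at 37 C, 5% CO2; add compounds in DMSO for 5 hr; run FRET substrate 2 hr RT; add CellTiter-Glo, wait 30 min, read luminescence.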
Note: nearly all actives have a fitted effect of over 50% in size.

SMILES | Potency
CC1=CC(=O)CC(C)(C)C1 | inactive
Clc1cccc(Cl)c1NC1=NCCN1 | inactive
CC1(C)C(=O)N(Cl)C(=O)N1Cl | inactive
CCCCCCCC(=O)O | inactive
O=C1O[C@H]([C@H](O)CO)C(O)=C1O | inactive
CS(=O)(=O)c1ccc(Cl)cc1 | inactive
OB(O)O | inactive
CC(=O)OCc1ccc2c(c1)OCO2 | inactive
CCCCCCCCCCCCCC(=O)O | inactive
CC1(C)[C@@H](O[C@H]2O[C@H](C(=O)O)[C@@H](O)[C@H](O)[C@H]2O[C@@H]2O[C@H](C(=O)O)[C@@H](O)[C@H](O)[C@H]2O)CC[C@]2(C)[C@H]3C(=O)C=C4[C@@H]5C[C@@](C)(C(=O)O)CC[C@]5(C)CC[C@@]4(C)[C@]3(C)CC[C@@H]12 | inactive
Cc1ccncc1 | inactive
O=Cc1ccc(CO)o1 | inactive
CC(=O)Nc1ccc(CC(=O)O)cc1 | inactive
COc1cc(NC(=O)CC(C)=O)c(OC)cc1Cl | inactive
CC(COCC(C)OC(=O)c1ccccc1)OC(=O)c1ccccc1 (centres undefined) | inactive
CC(C)c1ccc(C(C)C)cc1 | inactive
CCN(CC)CCNC(=O)c1ccc(N)cc1 | inactive
O=C(NCC1CCCCN1)c1cc(OCC(F)(F)F)ccc1OCC(F)(F)F (centres undefined) | inactive
C[n+]1ccn(CCO)c1 | inactive

SMILES | Potency
C=CC(=O)NCOCCCC | inactive
O=[N+]([O-])c1cc(C(F)(F)F)ccc1Cl | inactive
CCCCC(=O)O | inactive
C1CCCNCC1 | inactive
COc1ccc2cc3[n+](cc2c1OC)CCc1cc2c(cc1-3)OCO2 | inactive
Nc1nc(N)c2nc(-c3ccccc3)c(N)nc2n1 | inactive
COc1ccc([C@@H]2CC(=O)c3c(O)cc(O[C@@H]4O[C@H](CO[C@@H]5O[C@@H](C)[C@H](O)[C@@H](O)[C@H]5O)[C@@H](O)[C@H](O)[C@H]4O)cc3O2)cc1OC | inactive
CCCN(CCC)C(=O)SCC | inactive
CC/C(C)=N/O | inactive
CC/C=C(\C(=O)N[C@@H]1C(=O)N2C(C(=O)OCOC(=O)C(C)(C)C)=C(COC(N)=O)CS[C@H]12)c1csc(N)n1 | inactive
COC(=O)CCCCC(=O)OC | inactive
C[Si](C)(C)N[Si](C)(C)C | inactive
COC(=O)/C=C\C(=O)OC | inactive
O=C1C(N(CO)C(=O)NCO)N(CO)C(=O)N1CO (centres undefined) | inactive
NC(N)=S | inactive
c1cnc2c(c1)ccc1cccnc12 | inactive
Nc1cccc(N)n1 | inactive
OCC(CO)(CO)CO | inactive
Oc1ccc(Cc2ccccc2O)cc1 | inactive

test: qHTS assay to identify small molecule antagonists of the retinoid-related orphan receptor gamma (ROR-gamma) signaling pathway - cell viability counter screen (AID 1159520; active = well fitted cell-killing curve with a large enough effect in the repeat runs); details: Tet-on RORgamma CHO cells viability, ATP luminescence, 16 h; series mostly up to 92.4 µM
Method in brief: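 Tet-on ROR gamma CHO cells were given compounds for 2 hr, then doxycycline hyclate at 1 uM final, and incubated 16 hr at 37 C. Viability was measured as ATP content by CellTiter-Glo luminescence.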

SMILES | Potency
CC1=CC(=O)CC(C)(C)C1 | inactive
Clc1cccc(Cl)c1NC1=NCCN1 | inactive
CC1(C)C(=O)N(Cl)C(=O)N1Cl | inactive
CCCCCCCC(=O)O | inactive
O=C1O[C@H]([C@H](O)CO)C(O)=C1O | inactive
CS(=O)(=O)c1ccc(Cl)cc1 | inactive
CC(=O)OCc1ccc2c(c1)OCO2 | inactive
CCCCCCCCCCCCCC(=O)O | inactive
CC1(C)[C@@H](O[C@H]2O[C@H](C(=O)O)[C@@H](O)[C@H](O)[C@H]2O[C@@H]2O[C@H](C(=O)O)[C@@H](O)[C@H](O)[C@H]2O)CC[C@]2(C)[C@H]3C(=O)C=C4[C@@H]5C[C@@](C)(C(=O)O)CC[C@]5(C)CC[C@@]4(C)[C@]3(C)CC[C@@H]12 | inactive
Cc1ccncc1 | inactive
O=Cc1ccc(CO)o1 | inactive
CC(=O)Nc1ccc(CC(=O)O)cc1 | inactive
COc1cc(NC(=O)CC(C)=O)c(OC)cc1Cl | inactive
CC(COCC(C)OC(=O)c1ccccc1)OC(=O)c1ccccc1 (centres undefined) | inactive
CC(C)c1ccc(C(C)C)cc1 | inactive
CCN(CC)CCNC(=O)c1ccc(N)cc1 | inactive
O=C(NCC1CCCCN1)c1cc(OCC(F)(F)F)ccc1OCC(F)(F)F (centres undefined) | inactive
C[n+]1ccn(CCO)c1 | inactive

SMILES | Potency
C=CC(=O)NCOCCCC | inactive
O=[N+]([O-])c1cc(C(F)(F)F)ccc1Cl | inactive
CCCCC(=O)O | inactive
C1CCCNCC1 | inactive
COc1ccc2cc3[n+](cc2c1OC)CCc1cc2c(cc1-3)OCO2 | inactive
Nc1nc(N)c2nc(-c3ccccc3)c(N)nc2n1 | inactive
COc1ccc([C@@H]2CC(=O)c3c(O)cc(O[C@@H]4O[C@H](CO[C@@H]5O[C@@H](C)[C@H](O)[C@@H](O)[C@H]5O)[C@@H](O)[C@H](O)[C@H]4O)cc3O2)cc1OC | inactive
CCCN(CCC)C(=O)SCC | inactive
CC/C(C)=N/O | inactive
CC/C=C(\C(=O)N[C@@H]1C(=O)N2C(C(=O)OCOC(=O)C(C)(C)C)=C(COC(N)=O)CS[C@H]12)c1csc(N)n1 | inactive
C[Si](C)(C)N[Si](C)(C)C | inactive
COC(=O)/C=C\C(=O)OC | inactive
O=C1C(N(CO)C(=O)NCO)N(CO)C(=O)N1CO (centres undefined) | inactive
NC(N)=S | inactive
c1cnc2c(c1)ccc1cccnc12 | inactive
Nc1cccc(N)n1 | inactive
OCC(CO)(CO)CO | inactive
Oc1ccc(Cc2ccccc2O)cc1 | inactive
